In the library only some 6.4% were active in any assay of this set; here they are far more common.
RORgamma inh: ROR gamma (mouse) transcription inhibition; P51450; Drosophila S2 Gal4-RORgamma UAS-luciferase reporter, 20 h; Potency, µM (top dose mostly 53.6 µM), for inactives: top-dose activity change, negative = inhibition, usual class: inhibitors; 310,000 tested, 5.4% active; AID 2551; note: nearly all actives have a fitted effect of over 60% in size
Target sequence (P51450 whole entry, looked up, the tested form may be a part): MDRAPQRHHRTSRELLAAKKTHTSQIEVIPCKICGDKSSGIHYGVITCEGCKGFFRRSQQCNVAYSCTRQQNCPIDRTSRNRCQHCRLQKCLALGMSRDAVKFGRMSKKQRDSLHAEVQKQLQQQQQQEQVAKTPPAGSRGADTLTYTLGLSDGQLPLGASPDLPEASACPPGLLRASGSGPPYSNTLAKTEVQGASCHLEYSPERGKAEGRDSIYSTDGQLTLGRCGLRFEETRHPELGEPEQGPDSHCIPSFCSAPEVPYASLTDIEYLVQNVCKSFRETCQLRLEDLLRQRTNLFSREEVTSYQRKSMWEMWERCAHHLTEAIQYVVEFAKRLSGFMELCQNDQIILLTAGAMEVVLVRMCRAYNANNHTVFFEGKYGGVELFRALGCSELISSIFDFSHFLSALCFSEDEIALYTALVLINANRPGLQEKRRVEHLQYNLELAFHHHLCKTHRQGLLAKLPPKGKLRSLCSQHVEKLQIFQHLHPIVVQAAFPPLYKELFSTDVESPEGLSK
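Compounds are pin-transferred onto Drosophila Schneider cells expressing a copper-inducible Gal4–ROR gamma transactivation domain fusion. After 1 hr, copper sulfate is added to 700 uM final; luciferase is read 20 hr later.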
KinaseGlo FLuc: Kinase-Glo luciferase inhibition (counter-screen) | Q27757 | 200,000 tested, 0.28% active | Kinase-Glo luciferase, ATP luminescence, 8 min | Potency, µM (series often up to 38.3 µM), without a hit: at the top dose activity change, negative = inhibition, usual class: inhibitors; note: nearly all actives have a fitted effect of over 60% in size
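Substrate mix (final 50 mM imidazole pH 7.2, 50 mM KCl, 7 mM MgCl2, 10 uM ATP, 0.01% Tween 20, 0.05% BSA) plus pin-tool compound, then Kinase-Glo detection mix; 8 min ambient, luminescence read.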
Gal4-VP16 FLuc: counter-screen for ROR gamma inhibitors: Gal4-VP16 reporter; Potency, µM (doses to about 53.6 µM), inactives show at the highest dose activity, negative = inhibition, actives largely listed as inhibitors; 310,000 tested, 3.5% active; Drosophila S2 Gal4-VP16 UAS-luciferase, luminescence, 20 h;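 note: Gal4-VP16 expression switched on by copper sulfate through the metallothionein promoter; nearly all actives have a fitted effect of over 50% in size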
* hit, by the source's call; u = inconclusive; x = not tested or not shown; ! = not confirmed by another sample; [ ] = dose if it differs, or a comment. Calls come from the whole dose curve; as a rule, active = well fitted curve in the direction sought with a large enough effect; inconclusive = small, poorly fitted or top-dose-only effect, or another doubt; inactive = no such curve, though single readings can be large; an effect the other way counts as inactive or inconclusive. % is set by controls: 0 for no effect and ±100 for the full control effect; potency is the fitted concentration of half-maximal effect.

SMILES | RORgamma inh | KinaseGlo FLuc | Gal4-VP16 FLuc
CN1CCN(C(=O)COc2ccc3ccccc3c2)CC1 | 3% | x | 1%
CCN1C[C@]2(C)CC[C@H](O)[C@@]34C5C[C@@H]6[C@@H](OC)C[C@@](O)(C5[C@H]6O)[C@@H](CC23)[C@@H]14 (some centres undefined) | 1% | 2% | -10%
Oc1cccc[c]1[Hg][Cl] | 1.6µM* | x | 3.5µM*
CSCC[C@H](NC(=O)[C@H](CC(C)C)NC(=O)[C@@H](Cc1cnc[nH]1)NC(=O)[C@H](Cc1ccccc1)NC(=O)[C@@H](Cc1ccccc1)NC(=O)[C@@H](N)Cc1ccc(O)cc1)C(N)=O | 1% | x | -12%
CC1=CC(=O)c2c(O)cccc2C1=O | 14µM* | -1% | 13µM*
Oc1cccc(Cl)c1 | -2% | x | 8%
O=c1[nH]c2ccccc2c(=O)n1-c1cccc(Cl)c1 | -2% | 1% | -2%
CCc1ccc(CCN2CCCCC2)nc1 | x | -2%[7.66 µM] | x
O=[N+]([O-])c1ccc(-c2[se]c3ccccc3c2I)cc1 | 41% | -4%[39.9 µM] | 6%
O=C(Nc1ccc(Cl)cc1)C1CCN(C(=O)c2cccs2)CC1 | u | x | 2%
Cc1ccc2c(c1)Cc1c(C(=O)NN3CCCCC3)nn(-c3ccc(Cl)cc3Cl)c1-2 | u | x | -5%
Clc1ccccc1-c1cncnc1NCCc1cnc[nH]1 | -2% | x | 1%
C[C@]12CC(=CO)C(=O)C[C@@H]1CC[C@@H]1[C@@H]2CC[C@@]2(C)[C@H]1CC[C@]2(C)O | u | x | 10µM*
CC(C)(C)c1ccccc1O | 0% | x | -2%
Cc1ccc(C(C)C)c(OCCn2c(=O)oc3ccccc32)c1 | 10µM* | 3% | u
COc1cc2ccccc2c2cc([N+](=O)[O-])oc12 | x | -3%[7.66 µM] | x
C(=NC1CCCCC1)=NC1CCCCC1 | u | x | 2.2µM*
O=[N+]([O-])c1cc(Cl)c(Cl)c(Cl)c1 | -6% | x | -1%
CCCCCn1c(=O)c(C(=O)Nc2ccncc2)c(O)c2ccccc21 | 35% | x | 5%
O=c1[nH]c(=S)n(CCC2=CCCCC2)c(O)c1/C=N/N1CCOCC1 | u | x | -5%
CN[C@H]1C[C@H]2O[C@@](C)([C@H]1OC)n1c3ccccc3c3c4c(c5c6ccccc6n2c5c31)C(=O)NC4 | u | 1% | 6.3µM*
O=[N+]([O-])/C=C/c1ccccc1 | 17% | x | u
CCCC[N+]12C3CC(C(CC)[C@H]1O)[C@@H]1C(O)C4(C[C@@H]12)c1ccccc1N(C)C34 (some centres undefined) | 8% | -11% | 2%
N[C@@]1(C(=O)O)CC[C@H](C(=O)O)C1 | u | -2% | -9%
N#CCc1ccccc1 | 4% | x | -4%
SMILES | RORgamma inh | KinaseGlo FLuc | Gal4-VP16 FLuc
N#CC(C#N)=NNc1ccc(OC(F)(F)F)cc1 | 1µM* | 3% | 0.35µM*
C=C(C)CN1CC[C@@]23c4c5ccc(O)c4O[C@H]2c2[nH]c4ccccc4c2C[C@]3(O)[C@@H]1C5 | -39% | -2% | 28µM*
O=c1c2ccccc2[nH]c(=S)n1-c1ccc(Br)cc1 | 0.89µM* | 1% | 1.4µM*
Cn1c(=O)cc(OCCCC(=O)N2CCC3(CC2)OCCO3)c2ccccc21 | u | -5% | 7%
c1ccoc1 | 15% | x | 3%
CC(C)[C@]1(NC(=O)[C@@H]2C=C3c4cccc5[nH]cc(c45)C[C@H]3N(C)C2)O[C@@]2(O)C3CCCN3C(=O)[C@H](Cc3ccccc3)N2C1=O (some centres undefined) | 16% | -8% | -6%
c1ccc2c([C@@H]3CCN(CCN4CCOCC4)C3)c[nH]c2c1 | x | 0%[7.66 µM] | x
C=CC(N)=O | -7% | x | 6%
CC(C)c1ccc2c(c1O)CCC1C3=C(CC[C@]21C)C(=O)OC3 (some centres undefined) | u | -2% | -28%
CCCCCC[C@H]1C(=O)O[C@H](C)[C@H](NC(=O)c2cccc(NC=O)c2O)C(=O)O[C@@H](C)[C@H]1OC(=O)CC(C)C | u | 2%[17.1 µM] | -94%[17 µM]
C[C@H]1O[C@@H](OC2CC[C@]3(C=O)[C@H]4CC[C@]5(C)[C@@H](C6=CC(=O)OC6)CC[C@]5(O)[C@@H]4CC[C@]3(O)C2)CC2OC(C)(C)OC21 (some centres undefined) | 16µM* | x | -1%
CN1C[C@@H](CS(=O)(=O)N(C)C)C[C@@H]2c3cccc4c3c(cn4C)C[C@H]21 | x | -3% | x
O=C(O)CS(=O)(=O)C(c1ccccc1)c1ccccc1 | x | -3%[7.66 µM] | x
Cc1nnc2n1-c1ccc(Cl)cc1C(c1ccccc1)=NC2 | 2.5µM* | 3%[39.9 µM] | 25%
CCN1CCN(S(=O)(=O)c2ccc(Cl)nc2)CC1 | 1% | -2% | -10%
COC(=O)C1(O)CC2OC1(C)n1c3ccccc3c3c4c(c5c6ccccc6n2c5c31)C(=O)NC4 (centres undefined) | -20%[10 µM] | 4%[39.9 µM] | u
N[C@H](Cc1ccccc1)c1nn[nH]n1 | x | -7%[7.66 µM] | x
O=C1CS[C@@H](c2ccccc2Cl)c2cc(Cl)ccc2N1 | 14% | -1% | -5%
C[N+](=O)[O-] | -13% | x | 0%
C=C(C)C1CNC(C(=O)O)C1CC(=O)O (centres undefined) | 16% | -1% | 10%
S=C(Nc1ccccc1)Nc1cccc(Br)c1 | 11µM* | 2% | 8%[10 µM]
Cc1ccc(C2=[N+]([O-])C3(CCCCC3=O)N(O)C2(C)C)cc1 (centres undefined) | 0.89µM* | -5% | 4µM*
O=c1[nH]c(=S)[nH]c(O)c1N=Nc1cc2c(cc1[N+](=O)[O-])OCO2 | -39% | -5% | -3%
Cc1ccc([N+](=O)[O-])cc1C | 14% | x | 9%
COc1ccc(-n2nc(C(=O)NCC(=O)N3CCC4(CC3)OCCO4)c3ccccc3c2=O)c(OC)c1 | 6.3µM* | x | 10µM*
SMILES | RORgamma inh | KinaseGlo FLuc | Gal4-VP16 FLuc
COC1C=CC23c4cc5c(cc4CN(CC2O)C3C1)OCO5 (centres undefined) | 3.2µM* | -6% | 1.3µM*
O=c1ccc2cc(O[C@H]3OC(CO)C(O)C(O)C3O)c(O)cc2o1 (some centres undefined) | 25% | -12% | 6%
COC(=O)C1=CO[C@@H](C)[C@@H]2CN3CC[C@]4(C(=O)Nc5c4ccc(OC)c5OC)[C@H]3C[C@H]12 | 4% | -2% | -4%
O=[N+]([O-])c1ccc(N2CCCC2)cc1N/N=C1\CN2CCC1CC2 | 22% | -4% | -19%
Cc1cc(N2C(=O)CC(N3CCC(n4c(=O)[nH]c5ccccc54)CC3)C2=O)no1 (centres undefined) | 3.2µM* | 1% | -2%
Cc1cccc(CCNCc2cc3cc(C)cc(C)c3[nH]c2=O)c1 | -24% | x | -14%
CC(C)Sc1nnc([C@@H](N)Cc2ccccc2)o1 | -57% | 0% | 11µM*
CCOC(=O)c1cc(C)sc1/N=C/C1C(=O)NC(=S)NC1=O | 16µM* | 2% | 4%
COc1ccc(C(=O)C(C)(C)NO)cc1 | 6% | -6% | -10%
CC(=O)[C@H]1CC[C@H]2C3CC[C@H]4C[C@](C)(O)CC[C@]4(C)C3CC[C@]12C (some centres undefined) | 2% | x | 0%
CSc1nnc([C@@H](N)Cc2ccccc2)o1 | -2% | 0% | 0%
NCC[C@H](NC(=O)[C@@H](N)CCCN=C(N)N[N+](=O)[O-])C(N)=O | 2% | x | 2%
COc1cc(C)cc(CN2CC=C(c3ccccc3)CC2)c1O | 11µM* | 7% | u
Brc1ccccc1 | 14% | x | -15%
Cc1ncc([N+](=O)[O-])n1CCN=[N+]=[N-] | x | -6%[7.66 µM] | x
CC(C)c1cc2c(c(O)c1O)[C@@]1(C(=O)O)CCCC(C)(C)[C@@H]1CC2 | u | 1%[39.9 µM] | u
